Shown are actives, neighbours in structure and some others; about 0.98% of the full set was active somewhere.
PfHsp40 yeast – restores yeast growth despite PfHsp40 toxicity; 340,000 compounds, 0.68% hits; growth rescue, % at 12.5 µM; S. cerevisiae expressing PfHsp40, growth rescue, ATP luminescence; AID 504582; in the data active = growth rescue above about 28%, passing the limit was not always enough; inconclusive = no clear call, values can overlap the other calls;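 also: yeast W303a lacking pdr1 and pdr3 grown in galactose medium; growth measured after three days at 30 °C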
Yp Topo-I inh – blocks Yersinia pestis topoisomerase I activity; activity, % at 10 µM; AID 504884; 360,000 compounds, 0.064% hits; Y. pestis Topo-I cleavage product accumulation, plate reader; in the data active = activity above about 50%, passing the limit was not always enough; inconclusive = no clear call, values can overlap the other calls
Mtb bLac sens – beta-lactam sensitization of Mtb H37Rv; M. tuberculosis H37Rv growth with meropenem, percent inhibition; inhibition, % at 25 µM; 330,000 compounds, 0.27% hits; AID 434955; call rule not given here;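 also: growth measured after seven days incubation then overnight dye step; 0% = bacteria only wells and 100% = bacteria with antibiotic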
Rv3671c inh – inhibitors of M. tuberculosis serine protease Rv3671c. 320,000 compounds, 0.048% hits. AID 2606. P9WHR9. inhibition, % at 5.96 µM; in the data active = inhibition above about 38%;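 also: extracellular domain of Rv3671c used as enzyme; 0% = enzyme with DMSO and 100% = no enzyme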
Target sequence (P9WHR9 whole entry, looked up, the tested form may be a part): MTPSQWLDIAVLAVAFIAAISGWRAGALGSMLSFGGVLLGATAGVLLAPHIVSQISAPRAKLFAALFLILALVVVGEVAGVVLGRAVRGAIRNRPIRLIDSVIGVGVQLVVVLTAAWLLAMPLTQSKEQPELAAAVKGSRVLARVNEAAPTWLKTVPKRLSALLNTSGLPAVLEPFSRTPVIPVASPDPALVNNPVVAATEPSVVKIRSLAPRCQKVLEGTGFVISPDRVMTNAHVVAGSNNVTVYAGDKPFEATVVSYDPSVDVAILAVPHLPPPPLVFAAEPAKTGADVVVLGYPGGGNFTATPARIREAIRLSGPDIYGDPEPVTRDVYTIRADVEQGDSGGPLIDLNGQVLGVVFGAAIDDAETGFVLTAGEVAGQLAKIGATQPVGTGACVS
UGM FP inh – Mtb UDP-galactopyranose mutase inhibition; P9WIQ1; purified UGM, fluorescence polarization probe displacement; inhibition, % at 10 µM; 320,000 compounds, 0.06% hits; AID 504406; in the data active = inhibition above about 10%, passing the limit was not always enough; inconclusive = no clear call, values can overlap the other calls
FadD28 FP inh – M. tuberculosis FadD28 bisubstrate binding inhibition; inhibition, % at 12.5 µM; AID 588549; FadD28 bisubstrate probe binding, fluorescence polarization; 360,000 compounds, 0.22% hits; in the data active = inhibition above about 8.5%, passing the limit was not always enough; inconclusive = no clear call, values can overlap the other calls
Starred values were filed as active, the others as inactive; u = inconclusive; x = not tested or not shown.

SMILES | PfHsp40 yeast | Yp Topo-I inh | Mtb bLac sens | Rv3671c inh | UGM FP inh | FadD28 FP inh
Cc1nc2c(ccc3nc(NC(=O)Cc4ccccc4)sc32)s1 | 29* | -6 | 70 | -22 | 3 | -8
Cc1ccc(Sc2cc(C)nc(-c3ccccn3)n2)cc1 | 145* | 11 | 89 | 5 | 1 | -5
Oc1cccc(C(Nc2nccs2)c2ccc3cccnc3c2O)c1 (configuration not stated) | 215* | 5 | 7 | 6 | 1 | -1
CN(c1ccc(OCC(=O)Nc2ccc(S(N)(=O)=O)cc2)cc1)S(=O)(=O)c1ccc(F)cc1 | 0 | 3 | x | x | x | -2
C=CCN(CC=C)Cc1cc(=O)oc2cc(C)c(C)cc12 | x | x | x | x | x | -3
COc1ccc(C(NC(N)=O)c2ccccc2)cc1 (configuration not stated) | 73* | 6 | 9 | 6 | 1 | -1
CCc1nc2ccc(C(=O)NCCOc3ccc(OC)cc3)cn2c1N(C)Cc1cccs1 | x | 9 | x | x | x | -3
Cc1cc(NC(c2cccnc2)c2ccc3cccnc3c2O)no1 (configuration not stated) | u | 1 | 47 | 4 | 0 | 2
CN1CCC(C)(C(=O)Nc2ccc3c(c2)OCCO3)C1 (configuration not stated) | x | -4 | x | x | x | -2
CC(C)(C)c1ccc(NC(=O)c2cc(C3CCCN(S(=O)(=O)c4cccc5cccnc45)C3)on2)cc1 (configuration not stated) | x | -1 | x | x | x | -1
NC(Cc1ccc(Cl)cc1)c1csc(Nc2cc(NCCCO)ncn2)n1 (configuration not stated) | x | -11 | x | x | x | -8
C=C(C)Cn1c2ccc(NC(=O)NCc3ccccc3)cc2c(=O)n1C | x | 11 | x | x | x | -2
O=C(Nc1cc(Oc2ccc(Cl)cc2)cc([N+](=O)[O-])c1)c1ccco1 | 352* | -18 | 2 | -85 | 2 | -2
Oc1ccc(C[C@H]2CN([C@@H](Cc3ccc(O)cc3)CN3CCC[C@@H]3CN3C(=S)NC[C@@H]3Cc3ccccc3)C(=S)N2CC2CCCCCC2)cc1 | x | x | x | x | x | -3
O=C(Nc1cc([N+](=O)[O-])ccc1O)c1ccc2c(c1)C(=O)N(Cc1ccco1)C2=O | 0 | -7 | -5 | 13 | -1 | 12*
Cc1ccc(S(=O)(=O)N2C[C@@H](C)[C@]3(C2)[C@H](O)[C@H](OC(=O)NCc2ccccc2F)C[C@H]2C(=O)N(c4ccccc4)C(=O)[C@H]23)cc1 | x | 2 | x | x | x | -1
COc1cc(NS(=O)(=O)c2ccc(Nc3nc(-c4cccc([N+](=O)[O-])c4)cs3)cc2)nc(OC)n1 | 3 | -8 | 0 | -21 | 1 | 17*
O=C(O)c1ccc(N/N=C/c2ccc(-c3cccc(Cl)c3)o2)cc1 | 0 | -14 | 35 | 2 | 1 | 9.9*
C=CCOc1ccc(C(c2c(C(=O)O)[nH]c3ccccc23)c2c(C(=O)O)[nH]c3ccccc23)cc1 | 23 | 10 | -5 | -7 | 0 | 40*
CCN(CC)S(=O)(=O)c1cccc(C(=O)Nc2ccc(Cl)cn2)c1 | 56* | 2 | 3 | 4 | 2 | -2
COc1cc(/C=C2/C(=O)c3cccc([N+](=O)[O-])c3C2=O)c(Br)cc1O | 1 | -31 | 4 | 7 | 1 | 10*
Cc1ccc(NC(=S)N/N=C/c2ccc([N+](=O)[O-])s2)cc1 | 211* | -26 | 98 | 6 | -1 | 1
CN(C(=O)C1Cc2c(-c3ccc(Cl)cc3)ccnc2O1)c1ccccc1 (configuration not stated) | x | 35 | x | x | x | -5
O=[N+]([O-])c1ccc2[nH]c(O)c(N=NC(=S)Nc3cccnc3)c2c1 | 41* | -5 | 1 | 19 | 1 | -2
C[C@@H]1CN([C@@H](C)CO)S(=O)(=O)c2ccc(Br)cc2O[C@H]1CN(C)C(=O)c1ccncc1 | x | 2 | x | x | x | -2
SMILES | PfHsp40 yeast | Yp Topo-I inh | Mtb bLac sens | Rv3671c inh | UGM FP inh | FadD28 FP inh
COc1cc(/C=C2\SC(=S)N(CCCCC(=O)O)C2=O)ccc1OS(=O)(=O)c1ccc(C)cc1 | -1 | 23 | 46 | -12 | 4 | 24*
O=C(O)CCC1c2cc3c4cc2OC2Oc5cc6c(cc51)C(CCC(=O)O)c1cc5c7cc1OC(O6)c1cc6cc(c1)Oc1cc(cc(C(=O)O)c1)Oc1cc8cc(c1)C(Oc1cc(c(cc1C5CCC(=O)O)C3CCC(=O)O)OC(O4)c1cc(cc(c1)Oc1cc(cc(C(=O)O)c1)O8)Oc1cc(cc(C(=O)O)c1)Oc1cc(cc2c1)Oc1cc(cc(C(=O)O)c1)O6)O7 (configuration not stated) | x | x | u | -282 | 3 | x
CC1(C)Cc2cccc(OCC(=O)N3CCN(c4cccc(Cl)c4)CC3)c2O1 | 7 | 36 | -9 | -4 | 0 | -1
CC(C)(C)CC(=O)O/N=C(\N)c1ccccn1 | 72* | -1 | -9 | -7 | 1 | 0
CCCCCCCNC(=O)C1(CC2CC(c3cccc(Br)c3)=NO2)CCN(C(=O)CCCCCBr)CC1 (configuration not stated) | 45* | 27 | 100 | -5 | -3 | -4
CCOc1ccc(NC(=S)NCCCn2ccnc2)cc1 | 0 | -5 | -4 | -5 | 0 | 0
CCOc1cc(S(=O)(=O)NC2CCCCCC2)ccc1F | 48* | 16 | -4 | -3 | 1 | -5
N=C1CCC(=N)c2c1c(O)c1ccccc1c2O | 9 | 12 | 7 | -17 | 2 | 14*
COc1ccc(/C(C)=N/Nc2cccc(C(=O)O)c2)cc1OC | 2 | 1 | 2 | 11 | -1 | 0
COc1cc(/C=C2\SC(=O)N(CC(=O)Nc3cccc(C)c3)C2=O)cc([N+](=O)[O-])c1O | 0 | -12 | x | x | x | 31*
O/N=C(\c1ccc(Cl)cc1)c1cc2ccccc2o1 | 641* | 7 | 1 | -5 | 2 | -6
O=C1/C(=C/C=C/c2ccco2)SC(=S)N1NS(=O)(=O)c1ccccc1 | 2 | -16 | 1 | 5 | -1 | 47*
CC1(C)C(/C=C/C=C/C=C/C=C2\N(CCCCS(=O)(=O)O)c3ccc4ccccc4c3C2(C)C)=[N+](CCCCS(=O)(=O)[O-])c2ccc3ccccc3c21 | 25 | 43 | 19 | -87 | 1 | 12*
O=C(NC(=S)NNC(=O)[C@H]1C[C@@H]1c1ccccc1)c1cccc(F)c1 | 49* | 2 | 89 | 3 | 1 | 0
O=C(CNc1cccc2ccccc12)N/N=C/c1ccc(C(=O)O)cc1 | -1 | 2 | 8 | -1 | 0 | 38*
COC(=O)c1cnc(Nc2nc(C(N)c3ccccc3Cl)cs2)nc1C(F)(F)F (configuration not stated) | x | 2 | x | x | x | -4
COc1ccc(S(=O)(=O)NC2CC3CCC2C3)cc1Br (configuration not stated) | 81* | 13 | -6 | 0 | 0 | -4
COc1cc(NCCCCC(C)N)c2nccc(C)c2c1 (configuration not stated) | x | -5 | x | x | x | -3
CCc1c(C2(O)CCCCC2)[nH]c2cc(C(F)(F)F)ccc12 | 299* | -4 | 80 | 3 | 4 | -1
O=[N+]([O-])c1cc(Br)cc(/C=N/n2cnnc2)c1O | 204* | 2 | 10 | 4 | -2 | -2
CC(=O)NC(c1ccco1)c1cc(Cl)c2cccnc2c1O (configuration not stated) | x | -5 | x | x | x | 0
OCCCNc1ncnc2c1ncn2[C@H]1CN(C2CCCC2)C[C@@H](CO)O1 | x | -4 | x | x | x | -4
O=C(Cn1cnc2c(NCc3ccccc3)ncnc21)NCc1nc2ccccc2[nH]1 | 1 | -11 | x | x | x | -2
O=C(N/N=C/c1cccc([N+](=O)[O-])c1O)C(O)(c1ccccc1)c1ccccc1 | 1 | -20 | -1 | 14 | -1 | 0
Cc1noc(NS(=O)(=O)c2ccc(NC(=O)C(C)(C)C)cc2)c1C | 0 | 8 | 6 | -11 | -1 | 0
COc1ccc(NC(=O)C2(C)CCCN(C(C)=O)C2)cc1F (configuration not stated) | x | 1 | x | x | x | -3

Screening data deposited in PubChem by several laboratories.
